The list is not random: actives were taken first. Their share in the collection is about 11%.
NPR1 antag = blocks ANP-stimulated signaling of human Npr1 receptor; P16066; HEK293 hNpr1 GloSensor cGMP, ANP-stimulated luminescence; Potency, µM (top dose mostly 46.3 µM), inactives show at the top dose activity change, negative = inhibition, hits mostly inhibitors; actives 1.6% (n = 76,000); calls by dose curve; note: nearly all actives have a fitted effect of over 60% in size
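HEK293 cells stably expressing human Npr1 and cGMP GloSensor pGS-40F, loaded 2 h with 2% GloSensor reagent, given compound 30 min at room temperature. Luminescence read before and 20 min after 0.1 nM hNppA.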
NIH3T3 tox = NIH 3T3 cell cytotoxicity | NIH 3T3 viability, CellTiter-Glo ATP luminescence, 48-72 h | Potency, µM (doses to about 96.7 µM), for inactives: top-dose activity change, negative = cytotoxicity, hits mostly inhibitors | actives 4.3% (n = 94,000) | AID 1345082; note: nearly all actives have a fitted effect of over 55% in size
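Cells were seeded at 400 per well, treated with pin-transferred compound, and kept 48 or 72 hr at 37 °C before CellTiter-Glo addition and luminescence imaging of cellular ATP.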
Luciferase inh = Photinus pyralis luciferase inhibition | P08659 | purified P. pyralis luciferase, luminescence, biochemical | Potency, µM (series often up to 115 µM), hits mostly inhibitors | actives 2.5% (n = 76,000); note: nearly all actives have a fitted effect of over 65% in size
Target sequence (P08659 whole entry, looked up): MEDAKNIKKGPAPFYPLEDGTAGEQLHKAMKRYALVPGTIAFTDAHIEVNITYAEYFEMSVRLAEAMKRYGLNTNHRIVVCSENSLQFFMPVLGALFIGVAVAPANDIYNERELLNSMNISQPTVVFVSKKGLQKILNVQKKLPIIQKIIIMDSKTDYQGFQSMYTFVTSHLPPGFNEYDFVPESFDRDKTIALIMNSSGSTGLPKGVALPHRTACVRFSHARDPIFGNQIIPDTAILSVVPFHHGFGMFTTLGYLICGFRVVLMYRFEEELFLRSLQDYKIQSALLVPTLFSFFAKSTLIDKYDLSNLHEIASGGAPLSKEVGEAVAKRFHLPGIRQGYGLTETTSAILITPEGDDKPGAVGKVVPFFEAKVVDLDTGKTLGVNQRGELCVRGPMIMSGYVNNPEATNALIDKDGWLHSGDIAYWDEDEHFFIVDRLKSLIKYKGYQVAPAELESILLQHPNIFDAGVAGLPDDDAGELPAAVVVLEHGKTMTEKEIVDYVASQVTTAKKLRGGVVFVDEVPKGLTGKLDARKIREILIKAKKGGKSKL
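Biochemical qHTS: compound (6-point titration) added to 10uM D-luciferin plus 10uM ATP in Tris acetate pH 7.5 buffer with Mg, Tween-20 and BSA, then purified enzyme at 10nM; light output imaged.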
HEK293 tox = kills HEK 293 cells; actives 6.6% (n = 94,000); Potency, µM (doses to about 115 µM), inactives show at the top dose activity change, negative = cytotoxicity, usual class: inhibitors; HEK 293 viability, ATP luminescence (CellTiter-Glo), 48-72 h; AID 1345083; note: nearly all actives have a fitted effect of over 60% in size
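HEK 293 seeded at 250 cells/well receive compound via pintool. After 48 or 72 hr at 37 degree Celsius, 5% CO2 and 95% humidity, CellTiter-Glo is dispensed and luminescence read following 10 min at room temperature.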
Numbers without * were called inactive; i = inactive; ? = inconclusive; . = no result shown; ! = a repeat was not active; [ ] = remark or other dose. Unless noted, calls come from the whole dose curve; as a rule, active = well fitted curve in the direction sought with a large enough effect; inconclusive = small, poorly fitted or top-dose-only effect, or another doubt; inactive = no such curve, though single readings can be large; an effect the other way counts as inactive or inconclusive. % is set by controls: 0 for no effect and ±100 for the full control effect; potency is the fitted concentration of half-maximal effect.

SMILES | NPR1 antag | NIH3T3 tox | Luciferase inh | HEK293 tox
O=C(NCC1CC1)c1nc2c(o1)CCN(Cc1cccc(O)c1)CC2 | 4.3%[70.6 µM] | 100µM* | ? | ?
COc1cccc(CCC(=O)N2[C@@H]3CC[C@H]2CC(NC(=O)c2ccc(F)cc2)C3)c1 (stereo not given in full) | -1.4% | -17.5% | i | -7.5%
CNC(=O)c1ccc2c(c1)C1(CCN(CC3CC3)C1)CN2Cc1ccccc1 (stereo not given) | 3.4%[70.6 µM] | ? | i | 100µM*
CN(c1cc(=O)c2ccnc(-c3cccc(CO)c3)c2o1)C1CCOCC1 | 0.7%[70.6 µM] | 25.1µM* | i | -8.9%[172 µM]
O=C(Nc1ccc(Cl)cc1)c1cc(-c2ccc[nH]2)n[nH]1 | 1.2% | -25.1% | ? | ?
COc1ccc(C(=O)N2CCC(N3C(=O)C(OC)C34CCOCC4)CC2)c(OC)c1 (stereo not given) | -6.8% | -7.2% | i | -3.0%
COc1cccc(C(O)c2nc(C(=O)NCc3ccco3)c(C)o2)c1 (stereo not given) | -5.1%[70.6 µM] | ? | i | -41.4%[172 µM]
O=C(c1ccc(N2CCC(CO)C2)nc1)N1CCC(N2CCOCC2)CC1 (stereo not given) | 5.1% | -19.9% | i | 3.2%
O=C(NCCC1=CCCCC1)C1CCN(C(=O)c2ncn3c2COC(c2ccc(F)cc2)C3)CC1 (stereo not given) | -6.2% | -23.5% | 22.4µM* | -12.6%
CC(=O)NC1(C)CCN(Cc2ccc(-c3ccc4ccccc4c3)cc2)C1 (stereo not given) | 15.8µM* | 25.1µM* | ? | 28.2µM*
O=C(NCC1CC1)C1CCc2nnc(-c3ccccn3)n21 (stereo not given) | . | -14.9%[138 µM] | . | -21.4%[172 µM]
O=C1CCN(CC(O)Cc2ccccc2)c2ccc(F)cc2CN1Cc1ccccc1 (stereo not given) | . | ? | . | 31.6µM*
O=C(Cc1ccc(F)cc1)N1CCC2(CC1)CN(Cc1ccccc1)CC2CO (stereo not given) | -28.3% | ? | i | 44.7µM*
COCCN1CCCC1c1nc(C2CN(S(=O)(=O)c3cccc(OC)c3)C2)no1 (stereo not given) | . | -20.3% | . | -27.1%
NC(=O)C1CCCN(Cc2ccc(-c3cnc4c(OCc5ccccc5)nccn34)cc2)C1 (stereo not given) | -17.5% | 39.8µM* | 44.7µM* | 44.7µM*
COc1cccc(Nc2cccc(CN3CCCC(C)(NC(C)=O)C3)c2)c1 (stereo not given) | 3.5%[70.6 µM] | ? | i | ?
CC1(C)[C@H]2CC[C@@H](CN[S+](=O)([O-])c3ccccc3)[C@@H]1C2 | -26.4%[70.6 µM] | ? | i | 79.4µM*
c1ccc(OCC2CN(Cc3ccc4[nH]ccc4c3)CC23CN(c2ccccc2)C3)cc1 (stereo not given) | ? | 25.1µM* | i | 28.2µM*
CNC(=O)Nc1ccc(C)n(CC(=O)N2CCN(c3ccccc3F)CC2)c1=O | 2.2% | i | i | 8.4%
CCOc1ccc(C(=O)NC2CCN(c3cnn(CCOC)c(=O)c3)CC2)cc1 | -13.7% | -20.5% | i | -22.8%
Cc1ccccc1-c1[nH]nc2ncc(-c3ccccc3F)nc12 | -25.8%[70.6 µM] | ? | i | 50.1µM*
COc1cccc(-c2cc3c(=O)n(CC(O)c4ccccc4)ccn3n2)c1 (stereo not given) | -29.8% | -29.3% | 3.55µM* | 35.5µM*
CC(=O)c1ccc(NC(=O)Cn2c(N3CCc4ccccc4C3)nc(C)cc2=O)cc1 | -26.9% | 28.2µM* | i | 35.5µM*
CC(=O)Nc1cccc(-c2ccc3ncn(-c4cccnc4)c(=O)c3n2)c1 | 0.5%[70.6 µM] | ? | i | -23.0%[172 µM]
COc1cc(C(=O)NC[C@@H]2CC[C@H]3C[C@@H]2C3(C)C)nc2ccccc12 | 6.8%[70.6 µM] | ? | i | ?
SMILES | NPR1 antag | NIH3T3 tox | Luciferase inh | HEK293 tox
O=C(NC1CC1)c1cc(-c2cccc(C(F)(F)F)c2)c2nncn2n1 | . | -29.4% | . | -28.9%
COc1cccc(-c2ccc(CN3CCCC3C(=O)N3CCN(c4ncccn4)CC3)cc2)c1 (stereo not given) | . | 20µM* | . | ?
Cc1ccc(N2CCC(NC(=O)Cc3ccccc3Cl)C2=O)cc1 (stereo not given) | -4.0% | i | i | -1.8%
O=C(c1ccc2ccccc2n1)N1CC(c2nnc(-c3ccncc3)o2)C2(CCOCC2)C1 (stereo not given) | -12.1% | -2.1% | i | -4.1%
O=C(c1ccc(F)c(Cl)c1)N1CCC[C@H]1c1nc(-c2ccccc2)no1 | -12.9% | -29.0% | i | ?
CC(C)(CC(=O)O)CC(=O)N1Cc2[nH]cnc2C[C@H]1C(=O)NC1CCCCC1 | 2.5%[70.6 µM] | 1.8%[174 µM] | i | -6.2%[172 µM]
COc1ncc(C(=O)NCc2cccnc2N2CCN(C(C)=O)CC2)cn1 | 0.4% | -13.4% | i | -18.0%
COc1cc(CNc2nc(-c3c(C)noc3C)cc3cc(C)oc23)cc(OC)c1 | ? | 25.1µM* | i | ?
CCCCNC(=O)CC(c1cccc([N+](=O)[O-])c1)c1c[nH]c2ccccc12 (stereo not given) | -17.6% | ? | i | ?
Cc1ccc(-c2nc(C(=O)N3CCN(c4ccccc4F)CC3)no2)cc1 | 2.4% | ? | ? | ?
Cc1ccc(CNC(=O)CN2C(=O)C(c3ccccc3)=NC23CCCCC3)cc1 | -5.7% | ? | i | ?
O=C(c1n[nH]c2c1CCCC2)N1CCC2(CC1)N=C(c1ccccc1)NO2 | -24.0% | -15.9% | 28.2µM* | ?
COC(=O)[C@@H]1Cc2c([nH]c3ccccc23)[C@H]2C[C@@H](NCCCn3ccnc3)C[C@@H](c3ccc(F)cc3)N21 | -2.0% | 25.1µM* | i | 25.1µM*
Cn1ncc(N2CCC(CNC(=O)c3cccc(-n4cnnc4)c3)C2)cc1=O (stereo not given) | -0.9% | i | i | i
Cc1cnc(CCNC(=O)c2cccs2)n1Cc1ccc(F)cc1 | . | -17.0% | . | -1.5%
Cc1cc(Cl)ccc1S(=O)(=O)N1CCCC(Cn2c(C)nc3cccnc32)C1 (stereo not given) | ? | 11.2µM* | i | 20µM*
O=C(Cc1cccc(Cl)c1)NC1CCC(Cc2cccc(-c3cccs3)c2)CC1 (stereo not given) | . | -29.0% | . | ?
COc1ccc(C(=O)NCCn2ccn3nc(-c4cc(C)ccc4C)cc3c2=O)cc1OC | -19.3% | ? | i | ?
O=C(c1ccccc1F)N1CCC2(CC1)CCN(Cc1cccs1)c1ccccc1O2 | -1.8% | ? | i | ?
CCc1nc2c(NC(=O)Nc3cccc(C(=O)OC)c3)cccn2n1 | -3.7% | ? | ? | ?
O=C(NCCc1ccc(F)cc1)C1CCCCN1Cc1ccc(-c2ccsc2)cc1 (stereo not given) | . | 31.6µM* | . | 35.5µM*
Cc1ccc(S(=O)(=O)c2nnn3c2nc(NCc2ccc(F)cc2)c2ccccc23)cc1 | . | -20.8% | . | ?
COc1ccc(C(=O)N2CCc3ccc(C(=O)NCc4cccc(F)c4)cc32)cc1 | -25.8% | ? | i | 39.8µM*
